Measured values published in the supplement of paper PMC13380429.

Tests used:
[1] = system: Vero E6 infected with SARS-CoV-2; test: morphology score (similarity to uninfected cells); higher = more like uninfected cells; conditions: 24 h
[2] = system: Vero E6 infected with SARS-CoV-2; test: SARS-CoV-2 infection rate relative to infected DMSO; higher = more infection, active = 60 or less; conditions: 24 h

| Compound | morphology score [1] | SARS-CoV-2 infection rate [2] |
| --- | --- | --- |
| CN1C[C@@H]2C[C@H]1CN2c1cc2c(cc1F)c(=O)c(C(=O)O)cn2C1CC1 [danofloxacin] (10 µM) | 0.319 | 100% (inactive) |
| O=[N+]([O-])O[C@@H]1CO[C@H]2[C@@H]1OC[C@@H]2O [isosorbide-mononitrate] (10 µM) | -0.103 | 110% (inactive) |
| CCOC(=O)c1ccccc1OC(=O)CCCCCCCC(=O)Oc1ccccc1C(=O)OCC (10 µM) | 0.166 | 100% (inactive) |
| C[C@@H](O[C@H]1OCCN(Cc2nn[nH]c2CN(C)C)[C@H]1c1ccc(F)cc1)c1cc(C(F)(F)F)cc(C(F)(F)F)c1 (10 µM) | 0.43 | 58% (active) |
| Cc1ccccc1-n1c(CF)nc2ccc(N)cc2c1=O [afloqualone] (10 µM) | 0.166 | 96% (inactive) |
| C[N+](C)(C)CCOC(N)=O [carbachol] (10 µM) | -0.148 | 101% (inactive) |
| CS(=O)(=O)N(Cc1ccco1)C[C@@H](O)Cn1c2ccccc2c2ccccc21 (10 µM) | 0.000274 | 91% (inactive) |
| S=C=Nc1ccc(N=C=S)cc1 [bitoscanate] (10 µM) | -0.0255 | 106% (inactive) |
| NC(=O)N/N=C/c1ccc(Oc2ccc(F)cc2)cc1 (10 µM) | -0.137 | 112% (inactive) |
| O=C(O)CCCC[C@@H]1CCSS1 [thioctic-acid] (10 µM) | 0.0028 | 106% (inactive) |
| CO[C@@]1(NC(=O)CSCC#N)C(=O)N2C(C(=O)O)=C(CSc3nnnn3C)CS[C@@H]21 [cefmetazole] (10 µM) | 0.148 | 98.5% (inactive) |
| CCCCN1CCCCC1C(=O)Nc1c(C)cccc1C (stereo not drawn) [bupivacaine] (10 µM) | 0.0282 | 110% (inactive) |
| CCCCCCc1ccc(O)cc1O.Nc1c2ccccc2nc2ccccc12 [acrisorcin] (0.833333 µM) | 0.293 | 97% (inactive) |
| COc1ccc(C2C(=O)c3ccccc3C2=O)cc1 [anisindione] (10 µM) | -0.177 | 114% (inactive) |
| COCCN1CCN(Cc2ccc(-c3n[nH]c4c3C(=O)c3c(NC(=O)NN5CCOCC5)cccc3-4)cc2)CC1 (10 µM) | -0.35 | 117% (inactive) |
| CCN(CC)CCOc1ccccc1C(=O)CCc1ccccc1 [etafenone] (10 µM) | 0.151 | 97.5% (inactive) |
| CC(=O)N(c1onc(C)c1C)S(=O)(=O)c1ccc(N)cc1 [sulfisoxazole-acetyl] (10 µM) | 0.179 | 91% (inactive) |
| COC(=O)C[C@](O)(CCCC(C)(C)O)C(=O)O[C@@H]1C(OC)=C[C@]23CCCN2CCc2cc4c(cc2[C@H]13)OCO4 [homoharringtonine] (10 µM) | 0.837 | 23% (active) |
| O=C(N[C@@H](Cc1c[nH]c2ccccc12)C(=O)O)c1ccc(Cl)cc1 [benzotript] (10 µM) | -0.049 | 104% (inactive) |
| CCCCc1ccc(O)cc1O [rucinol] (10 µM) | -0.0981 | 99% (inactive) |
| COc1cc(OC)cc(N(CCNC(C)C)c2ccc3ncc(-c4cnn(C)c4)nc3c2)c1 [erdafitinib] (0.833333 µM) | 0.151 | 108% (inactive) |
| Fc1ccc(CN2CCC(Nc3ccc(C(F)(F)F)nn3)CC2)cc1F (10 µM) | -0.198 | 110% (inactive) |
| N#Cc1ccc(N(Cc2ccc(Br)cc2)n2cnnc2)cc1 (10 µM) | 0.208 | 102% (inactive) |
| Nc1nccc(-c2ccc3noc(-c4ccc(Cl)cc4)c3c2)n1 [PIM-1-Inhibitor-2] (10 µM) | -0.089 | 111% (inactive) |
| CN(c1ncccc1CNc1nc(Nc2ccc3c(c2)CC(=O)N3)ncc1C(F)(F)F)S(C)(=O)=O (0.833333 µM) | -0.119 | 106% (inactive) |
| COc1ccc(C[C@H]2NC[C@H](O)[C@H]2OC(C)=O)cc1 [anisomycin] (0.833333 µM) | 0.045 | 102% (inactive) |
| C=CC1=C(C)c2cc3[nH]c(cc4nc(cc5[nH]c(cc1n2)c(C)c5CCC(=O)O)C(CCC(=O)O)=C4C)c(C)c3C=C [protoporphyrin-IX] (10 µM) | -0.0298 | 115% (inactive) |
| O=C(Nc1ccc(S(=O)(=O)Nc2nccs2)cc1)C(c1ccccc1)c1ccccc1 (10 µM) | -0.0899 | 105% (inactive) |
| O=C(/C=C/C=C/c1ccc2c(c1)OCO2)N1CCCCC1 [piperine] (10 µM) | 0.0346 | 97.5% (inactive) |
